The values that follow come from PubChem BioAssay (EPA / NIEHS).

By AC50 is commonly meant the concentration giving half of the maximal activity seen.

Activity calls are given as the source filed them. How the source made its calls: active means hit-call score of the fitted dose curve at least 0.9, where 1 is the maximum; inactive means score below 0.9.

Holding throughout (conditions): mRNA level, 48 h; actives raise or lower the signal
Read-out in test [1]: CFLAR gene, CFLAR (gene 8837)
Put plainly: LTEA_HepaRG_CFLAR: Life Technologies and Expression Analysis (LTEA) Assay for CFLAR gene using HepaRG (AID 2283455). A digest of the protocol: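 qRT-PCR read-out (Fluidigm/TaqMan) of CFLAR mRNA, normalized to three housekeeping genes, in differentiated human HepaRG cells after 48 h chemical exposure; 8-point half-log series from 100 uM in 0.5% DMSO; bidirectional curve fitting versus DMSO.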

Read-out in test [2]: Forkhead box O1 (FOXO1), FOXO1 (gene 2308)
The experiment in a line: LTEA_HepaRG_FOXO1: Life Technologies and Expression Analysis (LTEA) Assay for Forkhead box O1 (FOXO1) using HepaRG (AID 2283456). A digest of the protocol:
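HepaRG, 48 h exposure, 8-pt half-log series from 100 uM in 0.5% DMSO, duplicates; Fluidigm qRT-PCR mRNA, housekeeping-normalised; bidirectional fit vs DMSO baseline.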

Read-out in test [3]: Forkhead box O3 (FOXO3), FOXO3 (gene 2309)
Put plainly: LTEA_HepaRG_FOXO3: Life Technologies and Expression Analysis (LTEA) Assay for Forkhead box O3 (FOXO3) using HepaRG (AID 2283459). The essentials: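 qRT-PCR readout of FOXO3 transcript, normalized to three housekeeping genes (ACTB, GAPDH, POLR2A); gain or loss fitted against 0.5% DMSO vehicle. HepaRG cells, 48 h chemical exposure, 8-point half-log series, top 100 uM.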

Read-out in test [4]: ABC Transporter (ABCB1), ABCB1 (gene 5243)
The experiment in a line: LTEA_HepaRG_ABCB1: Life Technologies and Expression Analysis (LTEA) Assay for ABC Transporter (ABCB1) using HepaRG (AID 2283460). The essentials:
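HepaRG, 48 h exposure, 8-pt half-log series from 100 uM, 0.5% DMSO vehicle, duplicates. Readout: ABCB1 transcript by Fluidigm TaqMan qRT-PCR, housekeeping-normalized; bidirectional curve fit vs DMSO baseline.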

Read-out in test [5]: growth arrest and DNA damage 45 (GADD45B), GADD45B (gene 4616)
Put plainly: LTEA_HepaRG_GADD45B: Life Technologies and Expression Analysis (LTEA) Assay for growth arrest and DNA damage 45 (GADD45B) using HepaRG (AID 2283461). A digest of the protocol: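 Differentiated HepaRG cells, plated 48 h then switched to serum-free induction medium, were exposed 48 h in duplicate to eight half-log concentrations from 100 uM in 0.5% DMSO; mRNA quantified by qRT-PCR, normalized to ACTB/GAPDH/POLR2A, bidirectional fit versus DMSO.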

Read-out in test [6]: ABC Transporter (ABCC3), ABCC3 (gene 8714)
The experiment in a line: LTEA_HepaRG_ABCC3: Life Technologies and Expression Analysis (LTEA) Assay for ABC Transporter (ABCC3) using HepaRG (AID 2283462). The essentials:
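HepaRG cells in serum-free induction medium were exposed for 48 h in duplicate to 8-point half-log concentrations topping at 100 uM in 0.5% DMSO. ABCC3 mRNA was measured by qRT-PCR normalized to ACTB, GAPDH and POLR2A, with bidirectional fitting versus DMSO.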

Read-out in test [7]: ABC Transporter (ABCB11), ABCB11 (gene 8647)
The experiment in a line: LTEA_HepaRG_ABCB11: Life Technologies and Expression Analysis (LTEA) Assay for ABC Transporter (ABCB11) using HepaRG (AID 2283463). A digest of the protocol:
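HepaRG, 48 h exposure, 8-pt half-log CRC top 100 uM, 0.5% DMSO vehicle, duplicates. Readout: TaqMan qRT-PCR of ABCB11 mRNA, housekeeping-normalized (ACTB/GAPDH/POLR2A). Bidirectional fit vs DMSO baseline.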

Read-out in test [8]: ABC Transporter (ABCC2), ABCC2 (gene 1244)
Put plainly: LTEA_HepaRG_ABCC2: Life Technologies and Expression Analysis (LTEA) Assay for ABC Transporter (ABCC2) using HepaRG (AID 2283464). The essentials:
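HepaRG cells were plated 48 h, switched to serum-free induction medium, then exposed in duplicate for 48 h to 8 concentrations (top 100 uM, half-log steps, 0.5% DMSO). ABCC2 mRNA was measured by qRT-PCR normalized to ACTB/GAPDH/POLR2A; bidirectional fitting versus DMSO.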

Read-out in test [9]: growth arrest and DNA damage 45 (GADD45A), GADD45A (gene 1647)
Put plainly: LTEA_HepaRG_GADD45A: Life Technologies and Expression Analysis (LTEA) Assay for growth arrest and DNA damage 45 (GADD45A) using HepaRG (AID 2283458). A digest of the protocol: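 Transcript induction or loss, quantified by TaqMan qRT-PCR against three housekeeping genes, is the read-out. HepaRG cells received chemicals for 48 h across eight half-log concentrations from 100 uM in 0.5% DMSO; gain and loss fitted relative to DMSO.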

Turning to `CC(O)CO` (stereo not drawn), the result in test [1], in test [2], in [3], in test [4], in test [5] and in [6] was inactive. Also, the molecule was classed as inactive in test [7] and in test [8].

With `CCCCC(CC)COC(=O)CCCCC(=O)OCC(CC)CCCC` (stereo not drawn), the molecule was classed as inactive in [1], in [2], in test [9], in [4], in [5] and in test [6]. Also, the molecule was called inactive in [7] and in test [8].

Take `OCCC(F)(F)C(F)(F)C(F)(F)C(F)(F)C(F)(F)C(F)(F)C(F)(F)C(F)(F)F`: the outcome in test [1], in test [2], in [4], in [5], in test [6] and in test [7] was inactive. The molecule was classed as inactive in test [8].

In the case of `CC(C)(C)c1ccc(O)c(C(C)(C)C)c1`, the molecule was classed as inactive in test [1], in test [2], in test [3], in [4], in test [5] and in test [6]. The molecule was classed as inactive in test [7] and in test [8].

Turning to `CCN(CC)CCNc1ccc(CNC=O)c2sc3ccc(OC)cc3c(=O)c12`, the half-maximal activity concentration (AC50) in test [1] is 27.5 µM (active); in [2], 13.3 µM (active); in test [4], 60.8 µM (active); in [5] it was 11.4 µM (active); in test [6], 86.6 µM (active); in test [7] it was 11.4 µM (active). In addition, the AC50 in test [8] was 77.5 µM (active).

On to `CN(C)C=O`, for which the molecule was called inactive in test [1], in [2], in test [4], in [5], in test [6] and in test [7]. For the same molecule, in test [8], the outcome was inactive.

Regarding `Cc1oc(-c2ccccc2)nc1CCOc1ccc(C[C@H](Nc2ccccc2C(=O)c2ccccc2)C(=O)O)cc1`, the AC50 was 30 µM (active) in [1]; 26.5 µM (active) in test [4]; 58.4 µM (active) in [5]; 32.5 µM (active) in test [6]; 23.6 µM (active) in test [7]; 28.9 µM (active) in test [8]. Moreover, the molecule was classed as inactive in test [2].

Turning to `CCCOC(=O)c1ccc(O)cc1`, the result in test [1], in test [2], in test [4], in test [5], in [6] and in test [7] was inactive. The molecule was called inactive in test [8].

Turning to `CCc1ccc(CCOc2ccc(CC3SC(=O)NC3=O)cc2)nc1` (stereo not drawn), the molecule was called inactive in test [1], in [2], in test [3], in test [6] and in test [8]. Further, the AC50 is 11.2 µM (active) in [4], 11.9 µM (active) in test [5] and 76.8 µM (active) in test [7].

Turning to `CCCCCCCCCCCCCCCS(=O)(=O)Oc1ccccc1`, the call in test [1], in test [2], in test [5], in test [6] and in test [7] was inactive. Besides, the concentration at half-maximal activity (AC50) in test [4] was 13.3 µM (active); in [8], 11.2 µM (active).

Consider `CC(C)(C)c1cccc(C(C)(C)C)c1O`, for which the molecule was classed as inactive in test [1], in [2], in [3], in test [4], in [5] and in [6]. For the same molecule, the outcome in test [7] and in test [8] was inactive.

As for `CN1CCC[C@H]1c1cccnc1`, the molecule was called inactive in test [1], in test [2], in test [4], in test [5], in [6] and in test [7]. Also, the molecule was called inactive in test [8].

On to `NC(=O)N(O)[C@@H]1C=C[C@H](Oc2cccc(Oc3ccc(F)cc3)c2)C1`, for which the AC50 in test [1] is 67.3 µM (active); in [2], 82.1 µM (active); in [6], 21.1 µM (active); in test [7], 68 µM (active); in test [8], 82.5 µM (active). In addition, the outcome in test [3], in test [4] and in test [5] was inactive.

For the molecule `CC(C)CCCCCCOC(=O)CCCCC(=O)OCCCCCCC(C)C`, the molecule was classed as inactive in [1], in test [2], in test [4], in test [5], in test [6] and in test [7]. In test [8], the molecule was called inactive.

Regarding `Cc1cc(CCN2CCN(c3nsc4ccccc34)CC2)cc2c1NC(=O)CC2(C)C`, the molecule was classed as inactive in test [1], in test [2], in test [5] and in test [6]. Besides, the AC50 in [4] is 79.8 µM (active); in test [7], 74.7 µM (active); in test [8] it was 85.1 µM (active).

For `C=C(C)C(=O)OCCC(F)(F)C(F)(F)C(F)(F)C(F)(F)C(F)(F)C(F)(F)F`, the molecule was called inactive in test [1], in test [2], in test [4], in test [5], in test [6] and in test [7]. Further, in test [8], the molecule was called inactive.
